{"source": "PubChem BioAssay AID1850", "about": "(Southern Research Specialized Biocontainment Screening …, 2009)", "note": "Several values for one entry are separate records, joined by “and”; a condition that tells them apart may be missing. Identical values can stand only once. About 1,000 (0.32%) of roughly 310,000 compounds were called active. The list is a sample of the results. Potency and affinity values are given separately. A number with no mark means an inactive call. No rule for the calls is given here."}
{"test": "PhoP regulon inhibitors, Salmonella typhi PhoP promoter GFP reporter, confirmatory (AID 1850);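 also: 0% = induced wells with vehicle and 100% = uninduced wells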", "settings": "fluorescence, 4 h, at 50 µM, active compounds read high"}
{"compound": "O=C1CSC(c2ccc3c(c2)OCO3)N1c1ccc(Oc2ccccc2)cc1", "note": "(stereo unspecified)", "inhibition": "7.07%"}
{"compound": "c1ccc(CSc2ccc(-c3ccco3)nn2)cc1", "inhibition": "9.52%"}
{"compound": "Fc1ccc(CSc2ccc(-c3ccco3)nn2)cc1", "inhibition": "6.93%"}
{"compound": "C[C@]12CCC(=O)C=C1CC[C@@H]1C2CC[C@]2(C)C(=O)CCC12", "note": "(stereo partly specified)", "inhibition": "-12.1%"}
{"compound": "O=[N+]([O-])c1ccc(N/N=C/c2ccccc2)c(F)c1", "inhibition": "-8.42%"}
{"compound": "O=C(CCc1nnc(Cc2ccc(-c3ccccc3)cc2)o1)NCCc1cccnc1", "inhibition": "-5.62%"}
{"compound": "O=C(Oc1c(Cl)cc(Cl)c2cccnc12)c1cccs1", "inhibition": "13.7%"}
{"compound": "O=C(Oc1ccc(Cl)c2cccnc12)c1cccc([N+](=O)[O-])c1", "inhibition": "-4.89%"}
{"compound": "O=C(Oc1ccc(Cl)c2cccnc12)c1ccco1", "inhibition": "-5.73%"}
{"compound": "O=C(Oc1cccc2cccnc12)c1cccc([N+](=O)[O-])c1", "inhibition": "1.2%"}
{"compound": "O=C(Nc1cccc(Cl)c1)c1ccc(=O)[nH]n1", "inhibition": "12.7%"}
{"compound": "CC1CCC(NC(=O)c2nn(C)c3c2CS(=O)(=O)c2ccccc2-3)CC1", "note": "(stereo unspecified)", "inhibition": "5.03%"}
{"compound": "COc1cccc(C(=O)NNC(=O)Cc2ccc(Cl)cc2)c1", "inhibition": "-3.92%"}
{"compound": "CSCCC(N=C(NS(=O)(=O)c1ccc(C)cc1)c1ccccc1)C(=O)O", "note": "(stereo unspecified)", "inhibition": "-3.75%"}
{"compound": "CCC(C)(C)NC(=O)CN(C(=O)c1snc(C(N)=O)c1N)c1ccc2nc(C)sc2c1", "inhibition": "-5.66%"}
{"compound": "O=C(CCN1C(=O)C2C3C=CC(C3)C2C1=O)N1CCN(c2ccccc2F)CC1", "note": "(stereo unspecified)", "inhibition": "18.6%"}
{"compound": "COC(=O)CSc1nc2nc(-c3cccs3)cc(C(F)(F)F)c2c(=O)[nH]1", "inhibition": "-1.37%"}
{"compound": "CCOC(=O)c1cc2c(cn1)[nH]c1ccccc12", "inhibition": "9.76% and 5.1%"}
{"compound": "CNC(=O)c1cc2c(cn1)[nH]c1ccccc12", "inhibition": "3.35%"}
{"compound": "CCOC(=O)CCC(=O)Nc1ccc(S(=O)(=O)Nc2cc(OC)nc(OC)n2)cc1", "inhibition": "-6.86%"}
{"compound": "Cc1cc(C)c2c3c(sc2n1)C(=O)N(C)CC(=O)N3", "inhibition": "-4.13%"}
{"compound": "C/C(N)=C(/C#N)C(=O)COC(=O)CCC1CCCC1", "inhibition": "0.41%"}
{"compound": "N#CCC(=O)Nc1ccc(C(=O)N2CCN(c3ccccn3)CC2)cc1", "inhibition": "14.2%"}
{"compound": "CN(C)c1ccc(CN(Cc2ccco2)C(=O)c2ccco2)cc1", "inhibition": "-2.38%"}
{"compound": "CS(=O)(=O)N1CCC(Oc2ccccc2C(=O)NC2CCCCCC2)CC1", "inhibition": "-17.3%"}
{"compound": "CC(=O)c1cnc(Nc2cccc(C)c2)s1", "inhibition": "-8.01%"}
{"compound": "Cn1c(CNC(=O)CNS(=O)(=O)c2ccc(Br)cc2)cc(=O)n(C)c1=O", "inhibition": "-1.92%"}
{"compound": "CC(C)c1ccc(OCC(=O)NNC(=S)NC(=O)c2cccs2)c(Br)c1", "inhibition": "-8.98%"}
{"compound": "COc1ccc2oc(C(=O)OCC(=O)N(C)CC(=O)Nc3ccc(C)cc3)c(C)c2c1", "inhibition": "6.55%"}
{"compound": "CC1CCN(C(=O)c2ccc([N+](=O)[O-])o2)CC1", "inhibition": "5.43%"}
{"compound": "O=C(c1ccc([N+](=O)[O-])o1)N1CCN(Cc2ccccc2)CC1", "inhibition": "-0.17%"}
{"compound": "COc1ccc(C(=O)Nc2ccc(N3CCCC3)cc2)cc1", "inhibition": "-0.89%"}
{"compound": "COc1ccccc1NC(=O)COc1ccc(C(=O)OCC(=O)NC(C)(C)C)cc1OC", "inhibition": "-5.27%"}
{"compound": "Clc1ccccc1COc1ccc(/C=N/n2cnnc2)cc1", "inhibition": "-10.4%"}
{"compound": "COc1cc(/C=N/N=C(N)N)ccc1OCc1ccc(Cl)cc1", "inhibition": "49.6%"}
{"compound": "NC(N)=N/N=C/c1ccc(OCc2ccccc2)cc1", "inhibition": "17%"}
{"compound": "COc1cc(/C=N/N=C(N)N)ccc1OCc1ccccc1Cl", "inhibition": "-7.28%"}
{"compound": "NC(N)=N/N=C/c1ccc(Cl)cc1Cl", "inhibition": "14.2%"}
{"compound": "FCCCOc1ccc(/C=N/OCc2ccc(Cl)cc2Cl)cc1", "inhibition": "14.7%"}
{"compound": "CCCCCCCNC(=O)C1CC(=O)N(C)C(=Nc2ccc(OC)cc2)S1", "note": "(stereo unspecified)", "inhibition": "-2.09%"}
{"compound": "CCOc1cc(C(=O)OC(C)C(=O)Nc2ccc(S(N)(=O)=O)cc2)ccc1OCC(=O)N1CCOCC1", "note": "(stereo unspecified)", "inhibition": "8.2%"}
{"compound": "CC(C)CN1C2CCCC1CC(NC(=O)c1ccc([N+](=O)[O-])cc1)C2", "note": "(stereo unspecified)", "inhibition": "3.6%"}
{"compound": "N/C(=N\\NS(=O)(=O)c1ccccc1C(F)(F)F)c1ccccn1", "inhibition": "2.11%"}
{"compound": "COc1cccc(C(=O)Nc2c3c(nc4c2CCC4)CCCC3)c1", "inhibition": "-0.613%"}
{"compound": "CC(C)(C)C1CCC(C(=O)OCC(=O)N2CCN(C(=O)c3ccco3)CC2)CC1", "note": "(stereo unspecified)", "inhibition": "-8.5%"}
{"compound": "O=c1c(C=NCc2cccnc2)c(C(F)(F)F)[nH]n1-c1nc2ccccc2s1", "inhibition": "2.08%"}
{"compound": "COC(=O)C1=C(C)Nc2c(c(=O)n(C)c(=O)n2C)C1c1ccc(Cl)cc1", "note": "(stereo unspecified)", "inhibition": "0.17%"}
{"compound": "CC(=O)c1sc(-c2ccccn2)nc1C", "inhibition": "3.14%"}
{"compound": "N=c1ccn2c(n1)O[C@H]1[C@@H](CO)[C@H](O)O[C@H]12", "inhibition": "2.95%"}
{"compound": "CCOC(=O)c1cn(-c2ccc(F)c(F)c2)c2c(F)c(F)c(F)c(F)c2c1=O", "inhibition": "-9.71%"}
{"compound": "COC(=O)c1cc(NC(=S)NCc2ccc(Cl)cc2)cc(C(=O)OC)c1", "inhibition": "-2.32%"}
{"compound": "COC(=O)c1ccc(C)c(NC(=S)NCc2ccc(Cl)cc2)c1", "inhibition": "-7.26%"}
{"compound": "O=C(Nc1ccccc1)O/N=C(\\c1ccccc1)c1ccccn1", "inhibition": "-16.2%"}
{"compound": "Cc1ccc[n+](CC(=O)Nc2ccc([N+](=O)[O-])cc2)c1", "inhibition": "6.66%"}
{"compound": "Cc1cccc[n+]1CC(=O)Nc1ccc([N+](=O)[O-])cc1", "inhibition": "1.95%"}
{"compound": "N#Cc1ccccc1NC(=O)CSc1nnc(-c2ccccc2)n1-c1ccccc1", "inhibition": "0.92%"}
{"compound": "COc1ccc2c(c1OC)C(=O)N(c1ccc(O)cc1)C2=O", "inhibition": "-3.53%"}
{"compound": "COc1ccc2c(c1OC)C(=O)N(c1ccccc1)C2=O", "inhibition": "9.99%"}
{"compound": "CCN(C(=S)NCc1ccccc1)c1ccccc1", "inhibition": "-2.51%"}
{"compound": "Cc1c(NC(=O)C(=O)/C=C(\\O)c2ccc(Cl)cc2)c(=O)n(-c2ccccc2)n1C", "inhibition": "-8.97%"}
{"compound": "Cc1cc(C)nc(N/N=C/c2ccccc2)n1", "inhibition": "-1.28%"}
{"compound": "O=C(N/N=C/c1ccncc1)c1cccs1", "inhibition": "-16.1%"}
{"compound": "O=C(N/N=C/c1ccccn1)c1ccncc1", "inhibition": "10.1%"}
{"compound": "O=C(N/N=C/c1ccccn1)c1ccc(Br)cc1", "inhibition": "8.46%"}
{"compound": "O=C(N/N=C/c1ccc(Br)s1)c1cccs1", "inhibition": "5.12%"}
{"compound": "O=C(N/N=C/c1ccccn1)c1ccco1", "inhibition": "8.62%"}
{"compound": "Cc1ccc(/C=N/NC(=O)c2cccs2)s1", "inhibition": "-3.78%"}
{"compound": "CC(C)NC(=O)NC(=O)COC(=O)CCOc1ccccc1", "inhibition": "1.53%"}
{"compound": "O=C(CC1(CC2=NS(=O)(=O)c3ccccc3N2)CCCC1)NCCc1ccccc1", "inhibition": "-20.4%"}
{"compound": "O=C(NCC1CC1)c1cc(-c2ccccc2)nn1CC1CC(c2cccc([N+](=O)[O-])c2)=NO1", "note": "(stereo unspecified)", "inhibition": "4.4%"}
{"compound": "Cc1ccc(Cl)cc1N1CCN(S(=O)(=O)c2c(C)[nH]c(=O)[nH]c2=O)CC1", "inhibition": "8.84%"}
{"compound": "CCn1cc(C(=O)O)c(=O)c2cc(F)c(N3CCN(C(=S)NC(=O)c4c(OC)cccc4OC)CC3)cc21", "inhibition": "3.3%"}
{"compound": "C=CCNC(=S)N1CCN(c2cc3c(cc2F)c(=O)c(C(=O)O)cn3CC)CC1", "inhibition": "-3.14%"}
{"compound": "Cn1nnnc1SCC(=O)NCCCc1ccccc1", "inhibition": "0.19%"}
{"compound": "Cc1cccc(NC(=O)COC(=O)Cc2c[nH]c3ccccc23)c1C", "inhibition": "-3.69%"}
{"compound": "O=C(NC(=S)NCc1cccnc1)c1cc(Br)ccc1Cl", "inhibition": "-7.31%"}
{"compound": "O=C(COc1ncnc2ccccc12)NCC1CCCO1", "note": "(stereo unspecified)", "inhibition": "7.4%"}
{"compound": "Cc1cc(S(=O)(=O)Nc2cccc([N+](=O)[O-])c2)c(C)s1", "inhibition": "-6.89%"}
{"compound": "O=C(NNS(=O)(=O)c1ccccc1[N+](=O)[O-])c1cccc([N+](=O)[O-])c1", "inhibition": "-5.01%"}
{"compound": "Cc1occc1C(=O)NC(C)C12CC3CC(CC(C3)C1)C2", "note": "(stereo unspecified)", "inhibition": "2.3%"}
{"compound": "CCC1(CC)Cc2ccccc2C(CC(=O)N2CCOCC2)=N1", "inhibition": "-0.09%"}
{"compound": "COc1ccc(/C=C/C(=O)c2cc(Cl)cc(Cl)c2O)c(OC)c1", "inhibition": "1.28%"}
{"compound": "Cc1ccc(C(C[N+](=O)[O-])c2c(-c3ccccc3O)[nH][nH]c2=O)cc1", "note": "(stereo unspecified)", "inhibition": "3.54%"}
{"compound": "O=c1[nH][nH]c(-c2ccccc2O)c1C(C[N+](=O)[O-])c1ccccc1", "note": "(stereo unspecified)", "inhibition": "10.2%"}
{"compound": "Cc1ccc2c(C)c(C(=O)Nc3cccnc3)oc2c1", "inhibition": "-1.18%"}
{"compound": "CCN(CC)S(=O)(=O)c1ccc(/C=C/C(=O)Nc2ccc(Br)cc2F)cc1", "inhibition": "-3.09%"}
{"compound": "N#Cc1cccc(Nc2c3c(nc4ccccc24)CCC3)c1", "inhibition": "-6.96%"}
{"compound": "c1ccc(Nc2c3c(nc4ccccc24)CCC3)cc1", "inhibition": "-12.1%"}
{"compound": "Cc1ccc2nc3c(c(Nc4ccccc4)c2c1)CCC3", "inhibition": "1.9%"}
{"compound": "COc1cc(Nc2c3c(nc4ccccc24)CCC3)cc(OC)c1OC", "inhibition": "-13.8%"}
{"compound": "c1ccc2c(Nc3ccc4c(c3)OCCO4)c3c(nc2c1)CCCC3", "inhibition": "-7.16%"}
{"compound": "CC(=O)c1ccc(Nc2c3c(nc4ccccc24)CCCC3)cc1", "inhibition": "-0.46%"}
{"compound": "COc1ccc(Nc2c3c(nc4ccc(C)cc24)CCC3)cc1", "inhibition": "26.7%"}
{"compound": "c1ccc2c(Nc3ccc4c(c3)OCCO4)c3c(nc2c1)CCC3", "inhibition": "19.5%"}
{"compound": "O=C(O)C1C2CCC(C2)C1C(=O)N1CCCC1", "note": "(stereo unspecified)", "inhibition": "6.43%"}
{"compound": "COc1ccc(S(=O)(=O)N(C)CC(=O)NCCC2=CCCCC2)cc1OC", "inhibition": "9.61%"}
